Compound activity (PubChem BioAssay)
CHX counter: counter-screen for Shiga toxin inhibitors: cycloheximide protein synthesis inhibition. 300,000 tested, 12% active. AID 2314. max response, %. cell reporter, cycloheximide protein synthesis inhibition counterscreen; in the data active means max response mostly above about 13%, no sharp cut-off; inactive means mostly below about 14%; further: read at 38.3 µM for the half of the compounds with a filed dose; 0% is about no effect
Shiga toxin inh: inhibitors of Shiga toxin in Vero cells | Vero cells, Shiga toxin protein synthesis inhibition reporter | inhibition, % at 38.7 µM | 290,000 tested, 9.2% active; in the data active means inhibition mostly above about 28%, no sharp cut-off; inactive means mostly below about 43%; further: 0% is about no effect
Pf growth 96h: P. falciparum growth inhibition at 96 hours; AID 504834; P. falciparum luciferase reporter growth, 96 h; 320,000 tested, 6.9% active; Potency, µM (top dose mostly 28.7 µM), for inactives: at the top dose activity change, negative = inhibition, most hits filed as inhibitors; active means well fitted inhibition curve with a large enough effect; inconclusive means small, poorly fitted or top-dose-only effect, or another doubt; inactive means no such curve, though single readings can be large or run the other way; further: potency means the concentration at half of the fitted maximal effect; on the % scale 0 is the no-effect control and ±100 the full control effect
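P. falciparum expressing integrated firefly luciferase, in erythrocytes at 2% hematocrit, 0.05% parasitemia, incubated with compounds 96 h at 37 C, 5% CO2. Growth inhibition read as loss of luminescence; two-generation exposure targets delayed-death apicoplast inhibitors.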
SARS PLpro yeast: blocks SARS-CoV papain-like protease in a yeast assay; S. cerevisiae expressing SARS-CoV PLpro, growth rescue; Potency, µM (top dose mostly 32.9 µM), for the others: at the highest dose activity, positive = growth rescue, actives largely listed as activators; 330,000 tested, 0.19% active; AID 485353; further: potency means the concentration at half of the fitted maximal effect; 0% is about no effect; nearly all actives have a fitted effect of over 55% in size
NS1 function inh: blocks influenza NS1 protein function; Potency, µM (highest dose often 46.1 µM), inactives show at the top dose activity, positive = more growth; 270,000 tested, 0.4% active; further: potency means the concentration at half of the fitted maximal effect; actives are rising curves; nearly all actives have a fitted effect of over 50% in size
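Compounds were scored for reversing the slow growth caused by influenza A NS1 in S. cerevisiae, measured by optical density at 600 nm. Assay medium contained 2% galactose at pH 6.0; NS1-free yeast of the same strain were the positive control.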
Pf growth 48h: inhibits P. falciparum growth in the first generation, 48 h. P. falciparum luciferase growth in erythrocytes, 48 h. Potency, µM (highest dose often 28.7 µM), for the others: top-dose activity change, negative = inhibition, usual class: inhibitors. 310,000 tested, 5.9% active; active means well fitted inhibition curve with a large enough effect; inconclusive means small, poorly fitted or top-dose-only effect, or another doubt; inactive means no such curve, though single readings can be large or run the other way; further: potency means the concentration at half of the fitted maximal effect; on the % scale 0 is the no-effect control and ±100 the full control effect
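Erythrocytes infected with P. falciparum carrying an integrated firefly luciferase reporter (2% hematocrit, 0.1% parasitemia final) were exposed to compounds in RPMI 1640 with 0.5% Albumax at 37 C, 5% CO2. Growth inhibition was scored as reduced luminescence.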
* marks the source's active call; other numbers are inactive results; i = inactive; ? = inconclusive; . = not tested or not shown; [ ] = remark or other dose. Sampled rows, rich in hits. Any-hit rate of the full collection: about 21%. Unless noted, the call rests on the fitted dose curve.

SMILES	CHX counter	Shiga toxin inh	Pf growth 96h	SARS PLpro yeast	NS1 function inh	Pf growth 48h
CCN(CC)CCCNc1nc2cc(OC)c(OC)cc2c2nc(-c3cccnc3)nn12	-6.8	-6.6	.	-1.9%	-5.3%	4.15µM*
Cc1nc2ccccc2c(=O)n1NC(=O)c1c(O)c2c(n(CC(C)C)c1=O)CCCC2	-1.7	7.5	-17.9%	-88.1%	-120.8%	?
Cc1cc(C)n(CCOc2ccc(Cl)cc2Cl)n1	0.9	30.5	42.6%	-13.1%	-9.9%	0.5%
c1ccc(-n2ncc3c(NC4CCCCCC4)ncnc32)cc1	44.8*	62.1*	66.8%	-3.5%	-6.4%	130.2%
CCOc1ccccc1-c1n[nH]c(=S)o1	-2.6	-5.3	-1.5%	0.5%	1.0%	.
COc1cc(C(=O)Nc2cccc3c2CCCC3)cc(OC)c1OC	-2.5	-1.1	0.0%	0.1%	-13.8%	-16.0%
CCOC(=O)c1sc(Nc2ccc(C)cc2C)nc1C	17.6*	19.3	.	-12.1%	-4.2%	?
COc1ccc(/C=C/C(=O)Nc2ccc(C)c(S(=O)(=O)N3CCOCC3)c2)cc1	.	.	.	4.4%	.	.
Cc1cc(=O)c(C(=O)Nc2cccc(C(=O)NC3CC3)c2)nn1-c1ccccc1Cl	.	.	7.38µM*	1.7%	.	?
O=C(N=C1N=C2C=CC=CN2Cc2ccccc21)c1ccc(S(=O)(=O)N2CCOCC2)cc1	32.5*	154.3*	-1.2%	-0.3%	.	41.2%
Cc1ccc2nc3sc(=O)sc3nc2c1	5.6	14.1	.	.	.	.
CCOC(=O)C1CCCN(C(=O)c2cc3c(=O)n(C)c4ccccc4c3n2C)C1 (configuration not stated)	-7.8	-12.3	8.28µM*	4.8%	-18.9%	.
Cc1ccc(NC(=O)O/N=C/c2ccc(F)cc2)cc1	32.8*	46.7*	5.86µM*	-7.3%	-11.0%	39.8%
Cc1ccc(C(=O)N/N=C2\CCSC2)cc1[N+](=O)[O-]	-0.5	20.8	7.1%	-13.3%	21.3%	-2.4%
COc1ccc(C)cc1S(=O)(=O)N(CC(=O)Nc1ccc2c(c1)OCCO2)Cc1ccccc1	9.8*	14.6	?	0.7%	-54.5%	.
Cc1cccc(-n2ncc3c(N)ncnc32)c1	52.4*	92.8	-3.2%	-8.6%	-12.3%	2.8%
O=C(/C=C/c1ccc(O)c(O)c1)OCCc1ccccc1	63.6*	80.0*	.	.	-37.8%	.
COCCOc1ccc(C(F)(F)F)cc1NC(=O)COC(=O)C12CC3CC(CC(O)(C3)C1)C2	-1.4	-10.2	?	-3.2%	-1.1%	2.33µM*
COc1ccc(NC(=O)c2nc3nccc(C)n3n2)cn1	32.6*	44.3*	202.6%	2.0%	5.9%	.
CCOC(=O)c1ccccc1NC(=O)CN(c1ccccc1C)S(C)(=O)=O	-3.9	-9.5	0.0%	3.9%	-0.9%	.
C=CCOc1ccccc1CN1CCCC(CCC(=O)N(C)CCc2ccccn2)C1 (configuration not stated)	0.5	1.9	11.7µM*	-1.3%	-2.7%	-4.2%
O=C(NCc1ccco1)C12CN(Cc3ccccc3)CC1C(c1cccc([N+](=O)[O-])c1)=NO2 (configuration not stated)	-4.8	-10.0	?	-11.5%	4.9%	?
CC(=O)NCCOC(=O)Nc1ccncc1	-1.2	-3.7	-25.1%	6.0%	-2.8%	.
Cc1cc(C(=O)COC(=O)c2ccccc2Br)c(C)n1CC1CCCO1 (configuration not stated)	16.0	1.8	183.1%	-1.9%	1.7%	61.6%
O=C(NC1=NCCS1)c1ccc(N2CCCC2=O)cc1	10.6	16.0	52.4%	1.3%	.	60.3%
SMILES	CHX counter	Shiga toxin inh	Pf growth 96h	SARS PLpro yeast	NS1 function inh	Pf growth 48h
CN(C)CC1CCCCC1OC(=O)/C=C/c1ccc(Cl)cc1Cl (configuration not stated)	5.2	-9.6	29.4%	-1.4%	.	3.8%
COc1ccc(C(C(=O)NC2CCCC2)N(Cc2cccnc2)C(=O)c2snc(C(N)=O)c2N)cc1OC (configuration not stated)	-6.8	-7.5	?	1.2%	-2.0%	-6.9%
Cc1c(C(=O)NCc2ccoc2)oc2ccc3c(c12)C(=O)CC(C)(C)O3	61.0*	119.1*	19.9%	-12.0%	-6.3%	68.8%
CCOC(=O)N1CCN(C(=O)c2ccc(Cn3c(=S)[nH]c4ccc(Br)cc4c3=O)cc2)CC1	0.9	-3.0	3.7µM*	1.0%	12.2%	11.7µM*
COc1ccc(S(=O)(=O)Nc2ccccn2)cc1C(=O)Nc1ccccc1	-0.5	-1.8	?	-0.7%	7.7%	12.3%
Cc1ccc2nc(-c3ccc(NC(=O)COC(=O)c4ccc(Br)o4)cc3)sc2c1	26.6*	81.3*	i	-9.9%	7.2%	283.6%
COc1ccc(S(=O)(=O)N2CCCCC2)cc1NC(=O)Cn1cnc2c1c(=O)n(C)c(=O)n2C	.	.	.	-0.8%	.	.
CC(OC(=O)c1cccc(-n2cnnn2)c1)C(=O)N(C)c1ccccc1 (configuration not stated)	1.0	-14.4	-0.8%	-2.5%	-0.5%	17.1%
Cc1ccc(COn2c(-c3ccc(Cl)cc3)nc3ccc([N+](=O)[O-])cc32)cc1	49.5*	105.4*	53.9%	-2.3%	-144.5%	81.5%
NSc1nc(N)c2nc(-c3ccccc3)c(-c3ccccc3)nc2n1	-2.2	-11.0	?	0.3%	18.6%	-6.5%
O=C(O)c1ccc(/C=N/N2CCN(c3ccccc3)CC2)cc1	33.6*	87.7*	207.3%	-5.5%	-9.6%	30.5%
COc1ccc(Nc2nnc(-c3ccc(C)cc3)c3ccccc23)cc1C(=O)N1CCCCC1	-3.0	-6.6	1.17µM*	18.0%	-21.0%	6.57µM*
O=C(COc1ccccc1Cl)N1CCN(c2ccccn2)CC1	.	.	?	-1.2%	.	-10.4%
COc1ccc(C)cc1NC(=O)CSc1nc2ccccc2nc1N1CCCCC1	-1.7	-2.8	20.3%	-4.8%	?	4.15µM*
CCN1C(=O)CSc2ccc(C(=O)NCCCN3CCOCC3)cc21	7.0	1.2	23.5%	2.1%	3.1%	9.2%
CC(=O)c1cccc(Nc2nc(N3CCOCC3)nc(N3CCOCC3)n2)c1	-10.7	-1.5	?	-6.6%	6.5%	-4.3%
COc1ccccc1NC(=O)Cc1csc(N)n1	-4.1	-4.5	6.1%	-2.5%	-2.2%	0.9%
COc1ccc2nc(-n3c(C)ccc3C)sc2c1	22.4*	77.4*	.	-5.6%	-6.9%	-5.3%
Cc1ccc(C)c2sc(N3CCN(C(=O)c4ccc([N+](=O)[O-])o4)CC3)nc12	.	.	0.329µM*	-1.3%	.	0.828µM*
Cc1cccc(C(C)C)c1NC(=O)c1ccc(CN(c2ccccc2)S(=O)(=O)c2ccccc2)cc1	7.7	-7.1	3.8%	-3.5%	0.9%	-18.4%
COc1ccccc1N1CCN(C(CNS(=O)(=O)c2cc(F)ccc2F)c2cccnc2)CC1 (configuration not stated)	-2.1	5.7	?	2.0%	6.9%	?
COc1cc(C(CCN2CCCCC2)c2c(OC)cc(OC)c3c(C)cc(=O)oc23)cc(OC)c1OC (configuration not stated)	-4.6	3.8	9.28µM*	-2.6%	-4.0%	8.28µM*
COc1ccc(C(CCN2CCCC(C)C2)c2c(OC)cc(OC)c3c(-c4ccccc4)cc(=O)oc23)cc1 (configuration not stated)	8.0	-8.4	5.86µM*	9.4%	-3.3%	11.7µM*
